According to PubChem BioAssay (NCATS):
Records with an inconclusive call do not appear. Where a call stands in place of a potency, no number is given. Active and inactive are the calls of the source. Calls come from the whole dose curve; as a rule, active = well fitted cell-killing curve with a large enough effect; inconclusive = small, poorly fitted or top-dose-only effect, or effect the other way; inactive = no such curve, though single readings can be large or run the other way.

Experiment: Quantitative High-Throughput drug screen in 47 multiple myeloma cell lines against the NCATS MIPE library collection: H1112_PLB cell viability assay (AID 1918967; note: nearly all actives have a fitted effect of over 30% in size)
Conditions: H1112 myeloma cells viability, ATP luminescence, 48 h; series mostly up to 45.8 µM
From the text: PI: Beverly A. Mock Ph.D.
Laboratory of Cancer Biology and Genetics,
Center for Cancer Research, National Cancer Institute,
National Institute of Health, Bethesda, Maryland
Drug resistance and disease progression are common in multiple myeloma (MM) patients, underscoring the need for new therapeutic combinations. […] We hypothesized that effective combinations would reduce MYC expression and enhance p16 activity. […] These preclinical data identify potentially useful drug combinations for evaluation in drug-resistant MM and reveal potential mechanisms of combined drug sensitivity.
Described herein is the primary MIPE qHTS used to cherrypick compounds. Validated compounds were then further tested for potential synergistic activiy.
[1] Peat TJ, Gaikwad SM, Dubois W, Gyabaah-Kessie N, Zhang S, Gorjifard S, Phyo Z, Andres M, Hughitt VK, Simpson RM, Miller MA, Girvin AT, Taylor A, Williams D, D'Antonio N, Zhang Y, Rajagopalan A, Flietner E, Wilson K, Zhang X, Shinn P, Klumpp-Thomas C, McKnight C, Itkin Z, Chen L, Kazandijian D, Zhang J, Michalowski AM, Simmons JK, Keats J, Thomas CJ, Mock BA. Drug combinations identified by high-throughput screening promote cell cycle transition and upregulate Smad pathways in myeloma. Cancer Lett. 2023 Aug 1;568:216284. doi: 10.1016/j.canlet.2023.216284. Epub 2023 Jun 24. PMID: 37356470; PMCID: PMC10408729.
SEQUENCE No. (e.g., 1, 2, 3, etc.); […] (e.g., Cells, Incubation, Reagent, etc.); VALUE and DESCRIPTION.
1; Cells; 5 uL; white, solid bottom 1536-well Greiner assay plate.
2; Compounds; 23 nL; Kalypsis pin tool (Wako USA) equipped with a 1536-well pin head to transfer to the assay plates.
3; Incubation; 48 hours; 37C incubation.
4; Reagent;5uL; CellTiter Glo (Promega).
5; Detector; 425V; Luminescence; Viewlux PerkinElmer.
NOTES (numbers refer to Sequence numbers above)
1. The cell-based screening methods employed in this study were like those previously published. Briefly, the corresponding myeloma cell lines were screened in 1,536-well plates with 500 cells, 5-uL per well for inhibition of cell viability (assessed by measuring ATP levels with CellTiterGlo).
2. NCATS MIPE 4.0 library of approved and investigational drugs were added using the Kalypsis pin tool. Wells treated with DMSO only for 100% viability and media only wells for 0% viability were used as controls.
3. The assay plates were covered and incubated for 48 hours in a 37C, 5% CO2 incubator with controlled humidity.
4. After 48 hours, CellTilter-GloTM luminescent substrate mix (Promega) reagent was added to the assay plate and plates we incubated for 5 min at room temperature.
5. Signal was measured as median relative luminescence units on a ViewLux (PerkinElmer) multiplate reader.
[1] Heske CM, Davis MI, Baumgart JT, Wilson K, Gormally MV, Chen L, Zhang X, Ceribelli M, Duveau DY, Guha R, Ferrer M, Arnaldez FI, Ji J, Tran HL, Zhang Y, Mendoza A, Helman LJ, Thomas CJ. Matrix Screen Identifies Synergistic Combination of PARP Inhibitors and Nicotinamide Phosphoribosyltransferase (NAMPT) Inhibitors in Ewing Sarcoma. Clin Cancer Res. 2017 Dec 1;23(23):7301-7311. doi: 10.1158/1078-0432.CCR-17-1121. Epub 2017 Sep 12. PMID: 28899971; PMCID: PMC6636827.
Potency is the fitted concentration of half-maximal effect.

| SMILES | Potency |
| --- | --- |
| Cn1cc(C=C2C(=O)Nc3cccnc32)c2ccccc21 | inactive |
| CC1(C)S[C@H]2[C@H](NC(=O)[C@@H](N)c3ccc(O)cc3)C(=O)N2[C@@H]1C(=O)O | inactive |
| O=C1NC(=O)C(=Cc2ccc3nccnc3c2)S1 | 6.45 µM (active) |
| CC(C)n1cnc2c(NCCCCCCNC(=O)OC(C)(C)C)nc(NCCO)nc21 | 23.5 µM (active) |
| CON=C(C(=O)N[C@@H]1C(=O)N2C(C(=O)OCOC(=O)C(C)(C)C)=C(C=Cc3scnc3C)CS[C@H]12)c1csc(N)n1 | inactive |
| CCc1ccc(OCc2ccccc2C(=O)Nc2ccc3nc(C)cc(N)c3c2)cc1 | 2.96 µM (active) |
| CO[C@H]1C(=O)[C@]2(C)[C@@H](OC)C[C@H]3OC[C@@]3(OC(C)=O)[C@H]2[C@H](OC(=O)c2ccccc2)[C@]2(O)C[C@H](OC(=O)[C@H](O)[C@@H](NC(=O)OC(C)(C)C)c3ccccc3)C(C)=C1C2(C)C | inactive |
| NS(=O)(=O)c1cccc2c1C(=O)c1cccc(O)c1C2=O | 0.526 µM (active) |
| COc1ccc(Cc2ccc(NC(N)=O)cc2)cc1-c1cccc(Cl)c1 | inactive |
| O=C1c2c(O)cc(O)cc2O[C@H](c2cc(O)c(O)c(O)c2)[C@H]1O | inactive |
| COC(=O)C1=CO[C@@H](O)[C@@H]2C(CO)=CC[C@@H]12 | inactive |
| COc1ccc2cccc(CCNC(C)=O)c2c1 | inactive |
| C[C@]12CC[C@@H]3c4ccc(O)cc4CC[C@H]3[C@H]1C[C@@H](O)[C@H]2O | inactive |
| CC(C)(C)C(=O)Oc1ccc2c(c1)nc(NC(=O)c1cccc([N+](=O)[O-])c1)n2CCCO | inactive |
| O=c1cc(-c2ccccc2)oc2cc(O)cc(O)c12 | inactive |
| CC(C)(C)c1cc(C(=O)O)c(NC(=O)Nc2ccc3[nH]ncc3c2)s1 | inactive |
| CC(C(=O)O)c1ccc(-c2ccccc2)c(F)c1 (stereo not given) | 18.7 µM (active) |
| CC(C)C(=O)Oc1ccc(CO)cc1[C@H](CCN(C(C)C)C(C)C)c1ccccc1 | inactive |
| COCCOc1nc(-c2ccc(Cl)c(Cl)c2)n(-c2ccc(NC(=O)CCl)cc2)n1 | 14.8 µM (active) |
| O=C1Nc2ccc(Cl)cc2C(C#CC2CC2)(C(F)(F)F)O1 (stereo not given) | 23.5 µM (active) |

| SMILES | Potency |
| --- | --- |
| COc1ccc2c(Oc3ccc(NC(=O)c4c(C)n(CC(C)(C)O)n(-c5ccccc5)c4=O)nc3)ccnc2c1 | inactive |
| CC(C)(C)Cn1c(N)nc2ccc(-c3[nH]c(C(C)(C)C)nc3-c3ccc(F)cc3)nc21 | 20.9 µM (active) |
| CS(=O)c1ccc(-c2nc(-c3ccc(F)cc3)c(-c3ccncc3)[nH]2)cc1 (stereo not given) | 48.1 µM (active) |
| C=C1C(=O)OC2C=C(C)CCC=C(C)CCC12 (stereo not given) | 20.9 µM (active) |
| COc1cc2ncnc(Nc3ccc(F)c(Cl)c3)c2cc1OCCCN1CCOCC1 | 1.52 µM (active) |
| COc1cc2nc(-c3ccc(N4CCN(C)CC4)cc3)nc(NCCN3CCOCC3)c2cc1OC | 1.48 µM (active) |
| O=c1[nH]cnc2c1ncn2[C@H]1CC[C@@H](CO)O1 | inactive |
| CC(C)=CC[C@@H](O)C1=CC(=O)c2c(O)ccc(O)c2C1=O | 7.43 µM (active) |
| Cc1ccc(C(C)(O)c2nc3ccccc3s2)c(C)c1 (stereo not given) | inactive |
| CCCCCN(C)CCC(O)(P(=O)(O)O)P(=O)(O)O | inactive |
| O=C(O)C(O)Cc1ccc(O)c(O)c1 (stereo not given) | inactive |
| CC(=O)N(C)C1(c2ccccc2)CCN(CCC[C@]2(c3ccc(Cl)c(Cl)c3)CCCN(C(=O)c3ccccc3)C2)CC1 | 20.9 µM (active) |
| CO[C@H]1C=CO[C@@]2(C)Oc3c(C)c(O)c4c(O)c(c5c(c4c3C2=O)NC2(CCN(CC(C)C)CC2)N=5)=NC(=O)C(C)=CC=C[C@H](C)[C@H](O)[C@@H](C)[C@@H](O)[C@@H](C)[C@H](OC(C)=O)[C@H]1C | inactive |
| O=C(NC1CCOCC1)c1ccc(-c2cc(-c3cn[nH]c3-c3ccccn3)ccn2)cc1 | inactive |
| O=c1c(-c2ccc(O)cc2)coc2cc(O[C@@H]3O[C@H](CO)[C@H](O)[C@H](O)[C@H]3O)ccc12 | inactive |
| CCOC(=O)O[C@]1(C(=O)OCCl)CC[C@@H]2[C@H]3CCC4=CC(=O)C=C[C@]4(C)[C@@H]3[C@@H](O)C[C@@]21C | inactive |
| Nc1ncnc2c1ncn2[C@@H]1O[C@@H](CO)[C@H](O)[C@H]1O | inactive |
| O=C(O)C=Cc1ccc(O)c(O)c1 | inactive |
| CCc1ccc(C=C2SC(=S)NC2=O)cc1 | inactive |
| O=C1NC(=O)C(=Cc2ccc3c(c2)OC(F)(F)O3)S1 | 20.9 µM (active) |
